In PubChem BioAssay AID1445 (SRMLSC, 2008):
The whole screen tested about 220,000 compounds, of which about 910 (0.41%) were called active.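 Rule for the calls: active = primary inhibition above the hit cutoff, then over 50% inhibition at one or more dose response concentrations (cut at about 23% in these data, passing the limit was not always enough); inconclusive = conflicting primary data, or primary hits not chosen for dose response; inactive = low primary inhibition, or under 50% at every dose.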 The entries come from a sample that favours actives as a whole. Entries with a potency or affinity are not part of this list.

target: Aminopeptidase N (Plasmodium falciparum (isolate 3D7)) (UniProt O96935); assay: P. falciparum M1AAP inhibitors, biochemical, fluorogenic H-Leu-NHMec substrate, 1536-well (AID 1445); conditions: recombinant M1AAP, H-Leu-NHMec fluorogenic kinetic assay; at 30 µM, stronger effect = higher value unless noted;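 note: plate controls were DMSO full reaction for no effect and no enzyme background for full effect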
Sequence (O96935 whole entry, looked up): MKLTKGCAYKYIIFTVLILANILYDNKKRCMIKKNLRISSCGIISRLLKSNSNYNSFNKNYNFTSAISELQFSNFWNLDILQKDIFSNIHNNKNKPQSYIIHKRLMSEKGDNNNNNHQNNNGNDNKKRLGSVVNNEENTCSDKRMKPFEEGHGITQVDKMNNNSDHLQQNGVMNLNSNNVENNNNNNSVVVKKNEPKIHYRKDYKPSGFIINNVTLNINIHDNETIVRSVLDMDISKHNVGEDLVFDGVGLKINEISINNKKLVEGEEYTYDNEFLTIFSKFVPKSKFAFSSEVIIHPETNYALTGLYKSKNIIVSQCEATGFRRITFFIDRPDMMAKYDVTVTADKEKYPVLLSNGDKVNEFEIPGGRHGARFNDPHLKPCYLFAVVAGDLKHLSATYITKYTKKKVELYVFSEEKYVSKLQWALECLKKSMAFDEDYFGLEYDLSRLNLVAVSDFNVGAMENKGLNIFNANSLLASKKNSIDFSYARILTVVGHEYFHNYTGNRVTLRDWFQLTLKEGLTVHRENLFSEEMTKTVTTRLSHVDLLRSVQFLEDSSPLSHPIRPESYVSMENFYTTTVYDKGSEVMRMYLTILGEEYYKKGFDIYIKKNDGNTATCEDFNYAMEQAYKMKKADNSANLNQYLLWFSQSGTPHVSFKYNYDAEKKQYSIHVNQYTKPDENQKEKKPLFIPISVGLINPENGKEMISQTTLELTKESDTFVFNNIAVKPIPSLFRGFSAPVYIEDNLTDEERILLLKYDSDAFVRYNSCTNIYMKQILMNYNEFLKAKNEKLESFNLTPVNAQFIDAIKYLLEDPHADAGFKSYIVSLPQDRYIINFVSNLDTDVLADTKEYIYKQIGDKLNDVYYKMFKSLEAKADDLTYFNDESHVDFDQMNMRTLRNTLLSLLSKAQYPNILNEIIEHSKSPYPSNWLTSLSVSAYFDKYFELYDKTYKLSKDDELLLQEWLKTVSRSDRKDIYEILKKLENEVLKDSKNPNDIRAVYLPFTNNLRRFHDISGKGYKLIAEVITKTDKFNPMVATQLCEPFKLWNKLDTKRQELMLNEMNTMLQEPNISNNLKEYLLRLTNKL

Row | SMILES | inhibition
1 | O=C(c1cnn(-c2ccccc2)c1-n1cccc1)N1CCN(C2CCCCC2)CC1 | 2.13% (inactive)
2 | NC(=O)CC(NC(=O)Cc1ccc(Br)cc1)c1ccc(N2CCN(c3ccccc3)CC2)c([N+](=O)[O-])c1 (configuration not stated) | 7.14% (inactive)
3 | CCOC(=O)c1cc(C(=O)c2ccccc2O)cn2c(=O)c3c(C)c(C)sc3nc12 | 13.9% (inactive)
4 | COc1ccc(N=C2NC(=O)/C(=C\c3ccco3)S2)cc1 | 6.07% (inactive)
5 | COc1ccc2cc3cc(C(=O)NC(C)C)oc3nc2c1 | 13.4% (inactive)
6 | CCCCn1c(NS(=O)(=O)c2ccccc2)c(S(=O)(=O)c2ccc(C)cc2)c2nc3ccccc3nc21 | -1.2% (inactive)
7 | Cc1ccc(-c2cc3ncc(C#N)c(N)n3n2)cc1 | 6.77% (inactive)
8 | Cc1cc(C)cc(N(C(=O)c2nsc(Cl)c2Cl)C(C(=O)NC2CCCC2)c2ccc(O)cc2)c1 (configuration not stated) | -3.07% (inactive)
9 | O=C(NCc1cccs1)c1nc2c(nnn2Cc2ccc(F)cc2)c(=O)[nH]1 | 2.78% (inactive)
10 | O=C1NCCCC1C(=O)N/N=C/c1cccc(Cl)c1 (configuration not stated) | -7.25% (inactive)
11 | Cc1ccccc1Cn1ccc(NC(=O)c2onc(C)c2Cl)n1 | 2.73% (inactive)
12 | NC(=O)N/N=C/c1ccccc1OC(=O)c1ccccc1Br | 0.59% (inactive)
13 | O=C(NC1CCCCC1)C(c1ccncc1)N(C(=O)Cn1nnc(-c2cccs2)n1)C1CCCC1 (configuration not stated) | 0.4% (inactive)
14 | O=C(CSc1nc(-c2cccs2)cc(C(F)(F)F)n1)NCc1ccco1 | 8.47% (inactive)
15 | O=[N+]([O-])c1cc2oc3c(c2c(C=NCc2ccccc2)c1O)CCCC3 | -0.25% (inactive)
16 | C/C(=N/NC(=O)c1sc(NS(=O)(=O)c2ccccc2)nc1C)c1ccccc1 | 18.9% (inactive)
17 | N#CCSc1nnc(Cc2cccs2)n1C1CCCCC1 | 1.61% (inactive)
18 | COc1ccc(N2CCN(c3ccc(N4C(=O)CC(C)C4=O)cc3[N+](=O)[O-])CC2)cc1 (configuration not stated) | -8.33% (inactive)
19 | Cc1cccc(C(=O)Oc2ccc(/C=N/NC(=O)c3ccccc3O)cc2)c1 | 3.44% (inactive)
20 | Cc1ccc(C(=O)N/N=C\c2ccc(-c3ccc([N+](=O)[O-])cc3)o2)cn1 | 9.19% (inactive)
21 | CCOC(=O)N1CCN(c2c(N3CCN(c4cccc(C(F)(F)F)c4)CC3)c(=O)c2=O)CC1 | 4.51% (inactive)
22 | O=[N+]([O-])c1cccc(S(=O)(=O)NCCc2cn3ccccc3n2)c1 | -0.31% (inactive)
23 | CC1(CC(=O)N/N=C/c2cc(Br)c(O)cc2O)OCCO1 | 31.5% (active)

Row | SMILES | inhibition
24 | O=C(O)c1ccc(N2C(=O)c3[nH]nc(-c4ccccc4)c3C2c2ccccc2)cc1 (configuration not stated) | 2.78% (inactive)
25 | C=CCN(CC=C)S(=O)(=O)c1ccc(NC(=S)NC(=O)/C=C/c2ccccc2)cc1 | 9.4% (inactive)
26 | N=C1/C(=C/c2coc3ccccc3c2=O)C(=O)N=C2SC(c3ccco3)=NN12 | 18.6% (inactive)
27 | O=C(Nc1ccc2oc(-c3ccccc3)nc2c1)c1ccccc1F | 4.36% (inactive)
28 | CC1CCCCN1C(=S)NC(=O)c1cccs1 (configuration not stated) | 13.7% (inactive)
29 | CCN(CC)CCCNc1oc(-c2cccc(Cl)c2)nc1C#N | 12.2% (inactive)
30 | COc1cc(C2c3c(-c4ccccc4)n[nH]c3C(=O)N2c2ccc(C(=O)O)cc2)ccc1O (configuration not stated) | 14.8% (inactive)
31 | C=CCN(C(=O)Cn1c(C(=O)OC)cc2oc(C)cc21)c1ccccc1 | 0.64% (inactive)
32 | O=C(Nc1ccc2oc(-c3ccc(F)cc3)nc2c1)c1ccccc1F | -4.88% (inactive)
33 | COc1cccc(C2c3c(oc4ccccc4c3=O)C(=O)N2CCCN2CCOCC2)c1 (configuration not stated) | 7.18% (inactive)
34 | O=c1c(-c2ccc3c(c2)OCCO3)coc2cc(O)cc(O)c12 | 13.2% (inactive)
35 | Cc1nn(-c2cc(N3CCCC3)ccc2[N+](=O)[O-])c(=O)c2ccccc12 | 8.6% (inactive)
36 | O=S(=O)(Nc1cccnc1)c1cc(Cl)ccc1Cl | 25.4% (active)
37 | O=C(NCc1ccccn1)C(=O)Nc1ccccc1 | 1.97% (inactive)
38 | CCS(=O)(=O)N1CCC(C(=O)NCc2ccc3c(c2)OCO3)CC1 | 21.3% (inactive)
39 | Cc1ccc(N2CC(C(=O)Nc3cccnc3)CC2=O)cc1 (configuration not stated) | -4.99% (inactive)
40 | O=C(CN1c2ccccc2Sc2ccccc21)NNC(=O)Nc1ccc(Cl)c(Cl)c1 | 0.08% (inactive)
41 | CCOc1cc(/C=C2\SC(=Nc3ccc(F)cc3)N(c3ccc(F)cc3)C2=O)ccc1OCC(=O)O | 16.8% (inactive)
42 | Cc1c(CCC(=O)O)c(=O)oc2cc3oc4c(c3cc12)CCCC4 | 8.26% (inactive)
43 | Cc1c(C(=O)OCc2ccccc2)[nH]c2c1C(=O)CC(c1ccco1)C2 (configuration not stated) | 6.2% (inactive)
44 | Cc1c(O)c(CN2CCCC2)cc2c1oc(=O)c1ccccc12 | 11.4% (inactive)
45 | COc1cccc(-c2nnc(SCc3cccnc3)o2)c1 | 1.1% (inactive)
46 | Cc1cnc(C)c(N2CCC(C(=O)NCc3cccs3)CC2)n1 | 3.94% (inactive)

Row | SMILES | inhibition
47 | Cc1ccc(NC(=S)C2=C(O)c3sccc3N(C)S2(=O)=O)cc1 | 25.2% (active)
48 | CCCCc1cc(=O)oc2cc(OCc3cc(OC)c(OC)c(OC)c3)c(Cl)cc12 | -3.71% (inactive)
49 | CCOC(=O)CNC(=O)Cc1ccc(OC)cc1 | -3.67% (inactive)
50 | CC1CCCN(C(=O)CSc2nnc(-c3ccc(S(=O)(=O)N4CCOCC4)cc3)n2C)C1 (configuration not stated) | 0.7% (inactive)
51 | COc1ccc(CC(=O)n2[nH]c(=O)cc(C)c2=O)cc1OC | 8.27% (inactive)
52 | O=C(c1cnc2n(c1=O)CCS2)N(c1ccccc1)C1CCCCC1 | 3.16% (inactive)
53 | CCS(=O)(=O)N1CCC(C(=O)NCc2cccc(OC)c2)CC1 | -2.58% (inactive)
54 | O=C(COC(=O)c1ccc(NS(=O)(=O)c2cccs2)cc1O)Nc1nc2ccccc2s1 | 8.12% (inactive)
55 | Brc1c(CSc2nncn2-c2ccccc2)nc2ncccn12 | 9.69% (inactive)
56 | CCn1cc(S(=O)(=O)Nc2ccccc2C(F)(F)F)cn1 | -0.46% (inactive)
57 | CC(/C=C1\SC(=S)N(C(C(=O)O)C(C)C)C1=O)=C\c1ccccc1 (configuration not stated) | 14% (inactive)
58 | O=C(Nc1ccccn1)c1cccs1 | 3.97% (inactive)
59 | CCOC(=O)Cc1nnc(NC(=O)C(CC)Sc2nnc3c4ccccc4n(C)c3n2)s1 (configuration not stated) | 23.4% (active)
60 | Cc1ccc(SCC(=O)Nc2ccccc2C(=O)O)cc1 | -0.6% (inactive)
61 | O=C(CSc1nccn1-c1ccc(Cl)cc1)Nc1ccc2c(c1)OCO2 | 1.54% (inactive)
62 | COCCCn1c(=N)c(C(=O)NCc2ccc3c(c2)OCO3)cc2c(=O)n3ccccc3nc21 | 4.69% (inactive)
63 | CC(C)CC(c1nnnn1CC1CCCO1)N1CCN(c2cccc(Cl)c2)CC1 (configuration not stated) | 31.4% (active)
64 | c1ccc(CSCc2cn3ccccc3n2)cc1 | -5.43% (inactive)
65 | CCOC(=O)C1=C(c2ccccc2)Nc2ncnn2C1c1ccc(OC)c(OC)c1OC (configuration not stated) | -1.38% (inactive)
66 | O=C(CCc1ccc(O)cc1)NNC(=S)NCCc1ccccc1 | -1.96% (inactive)
67 | COc1ccc(C2CC(=O)C(C=NCCN3CCN(C(=S)Nc4ccccc4)CC3)=C(O)C2)cc1OC (configuration not stated) | 12.8% (inactive)
68 | C=CCn1c(COc2ccccc2)nnc1SCC(=O)O | 0.9% (inactive)
69 | Cn1c(SCC(=O)c2ccc(F)cc2)nnc1-c1cnccn1 | -2.54% (inactive)

Row | SMILES | inhibition
70 | CN1C(=O)/C(=N\OC(=O)c2cccc3ccccc23)c2ccccc21 | 5.56% (inactive)
71 | Cc1ccc(NC(=O)CN2C(=O)S/C(=C\c3ccc(-c4cccc(C(=O)O)c4C)o3)C2=O)cc1 | 0.51% (inactive)
72 | COc1cccc(N2CC(C)Cn3c2nc2c3c(=O)n(CCN3CCOCC3)c(=O)n2C)c1 (configuration not stated) | 2.83% (inactive)
73 | O=C(NC1CCN(C(=S)NCc2ccco2)CC1)C1CCCCC1 | 6.27% (inactive)
74 | CC(C)(CC(=O)O)Cc1nc(-c2ccc(Cl)cc2)no1 | -3.52% (inactive)
75 | N#Cc1c(N)sc2c1CCCCCC2 | 7.78% (inactive)
76 | COc1cc(CNC(C)(C)C)cc(Br)c1OCc1cccs1 | 6.22% (inactive)
77 | CCOc1ccc(/C=C2\SC(=S)NC2=O)cc1OC | 17.4% (inactive)
78 | CN(Cc1nc(-c2ccccn2)no1)S(=O)(=O)c1ccc(Cl)cc1 | 0.8% (inactive)
79 | c1ccc(CCCCNCC2COc3ccccc3O2)cc1 (configuration not stated) | 0.11% (inactive)
80 | Cc1cc(CN(C)C(=O)CC2C(=O)NCCN2Cc2c(F)cccc2Cl)n[nH]1 (configuration not stated) | -2.19% (inactive)
81 | Cc1c(C(=O)OC2CCCC2)[nH]c2c1C(=O)CC(c1ccco1)C2 (configuration not stated) | 25.6% (active)
82 | Cc1csc(NC(=O)CSc2nc(C(C)C)nc3c2c(=O)n(C)c(=O)n3C)n1 | -1.73% (inactive)
83 | O=C(O)CCc1ccc(-c2ccccc2)n1NC(=O)c1sc2ccccc2c1Cl | 24.7% (active)
84 | Cc1ccc(Cn2cccc(-c3nc4ccccc4s3)c2=O)cc1 | 10.1% (inactive)
85 | Cc1ccc(-c2ccc(C3C(C#N)=C(N)Oc4n[nH]c(C)c43)o2)cc1 (configuration not stated) | 12.9% (inactive)
86 | Cc1ccc2[nH]c(=O)c(CN(CC3COCCO3)C(=O)Nc3ccccc3C)cc2c1 (configuration not stated) | 13.8% (inactive)
87 | O=[N+]([O-])c1ccc(S(=O)(=O)Nc2nc3ccccc3nc2Nc2ccccc2)cc1 | 2.42% (inactive)
88 | Cc1ccccc1NC(=O)CN1C(=O)C2C3CC(C(Br)C3Br)C2C1=O (configuration not stated) | 5.98% (inactive)
89 | CCC(O)(CC)C(=O)N/N=C/c1cc(Br)cc(Br)c1O | 30.1% (inactive)
90 | Cc1cccc(N(CC(=O)NC(C)(C)C)C(=O)CS(=O)CC(=O)Nc2ccc3c(c2)OCO3)c1 (configuration not stated) | 3.73% (inactive)
91 | COc1cc(NS(=O)(=O)c2ccc(NC(=S)NC(=O)c3ccco3)cc2)nc(OC)n1 | 16.3% (inactive)
92 | Cn1cnc2c(N/N=C/c3cccs3)ncnc21 | 7.29% (inactive)
